Rows were chosen to be rich in hits. Some 12% of all compounds tested hit in one or more screens of this group.
MARV entry inh – inhibitors of Marburg virus binding or cell entry; Marburg virus pseudotyped entry inhibition, cell reporter; Potency, µM (doses to about 37.8 µM), for inactives: at the highest dose activity change, negative = inhibition, hits mostly inhibitors; 1.8% of 300,000 active; AID 540276; calls by dose curve; tested in HEK293 cells; also: potency is read from the fitted curve at half-maximal effect; % is scaled to controls: 0 for no effect and ±100 for the full control effect
Shiga inhibitor – Shiga toxin inhibition; 9.2% of 290,000 active; Vero cells, Shiga toxin protein synthesis inhibition reporter; inhibition, % at 38.7 µM; in the data active = inhibition mostly above about 28%, no sharp cut-off; inactive = mostly below about 43%; also: 0% is about no effect
Cycloheximide cs – counter-screen for Shiga toxin inhibitors: cycloheximide protein synthesis inhibition; cell reporter, cycloheximide protein synthesis inhibition counterscreen; max response, %; 12% of 300,000 active; AID 2314; in the data active = max response mostly above about 13%, no sharp cut-off; inactive = mostly below about 14%; also: read at 38.3 µM for the half of the compounds with a filed dose; 0% is about no effect
Lassa entry inh – inhibitors of Lassa virus binding or cell entry; Lassa virus pseudotype entry inhibition, cell reporter; 1.2% of 300,000 active; Potency, µM (series often up to 37.9 µM), inactives show top-dose activity change, negative = inhibition, hits mostly inhibitors; calls by dose curve; tested in HEK293 cells; also: potency is read from the fitted curve at half-maximal effect; % is scaled to controls: 0 for no effect and ±100 for the full control effect; nearly all actives have a fitted effect of over 50% in size
Starred values were filed as active, the others as inactive; u = inconclusive; x = not tested or not shown; + = active, no number; [ ] = dose if it differs, or a comment.

SMILES | MARV entry inh | Shiga inhibitor | Cycloheximide cs | Lassa entry inh
CCOc1cc(/C=N/NC(N)=O)cc(Br)c1OCC(=O)Nc1cccc2ccccc12 | -17% | -6 | -4 | -21%
COc1ccc(/C=C/C(=O)C2C(=O)C=C(C)OC2=O)cc1O (centres undefined) | -21% | 13 | 17* | -3%
C=CCc1ccc(OCc2ccc(C(=O)O)o2)c(OC)c1 | u | 87* | 56* | u
CCc1nnc(NC(=O)C2Cc3ccccc3CN2S(=O)(=O)c2c(C)c(C)cc(C)c2C)s1 (centres undefined) | 2% | 55 | 18 | 9%
Cc1nc2oc3ccc(F)cc3c(=O)c2cc1C(=O)NC(C)(C)C | 28%[46.1 µM] | 128* | 41* | 16%
Cc1ccccc1OCC(=O)N(Cc1nc(-c2ccccc2)no1)C(C)C | u | -1 | -1 | -10%
CCOC(=O)COn1c(=O)c(-c2ccc(Br)cc2)[n+]([O-])c2ccccc21 | u | -5 | -1 | 3%
CCOC(=O)N1CC=C2C(C#N)=C(N)C(C#N)(C#N)[C@H](c3cccs3)C2C1 (some centres undefined) | u | -12 | -1 | -14%
O=c1cnnc(N/N=C/C2CC=CCC2)[nH]1 (centres undefined) | 10%[46.1 µM] | -14 | -4 | -3%[46.1 µM]
CC(=O)N1CCCc2cc(S(=O)(=O)N3CCCC(C)C3)ccc21 (centres undefined) | -1%[46.1 µM] | -4 | -5 | 6%[46.1 µM]
NC(=O)C1CC(=O)N(c2ccc(OCc3ccc(F)cc3)cc2)C1 (centres undefined) | u | 94* | 37* | 28%[46.1 µM]
COc1ccccc1NC(=O)CSc1nnc(CCNC(=O)c2ccc(C)cc2)n1C | x | 7 | 15* | x
Cc1ccc(-n2cccn2)cc1 | 12%[46.1 µM] | -7 | -1 | x
Cc1cccc(/C=N/n2c(-c3ccccn3)n[nH]c2=S)c1 | x | 47* | 35* | x
N#Cc1c(N2CCCC(O)C2)nc(N)c2c(N)nc3c(c12)CC(=O)N3C12CC3CC(CC(C3)C1)C2 (centres undefined) | u | 16 | 4 | 8.2µM*
COc1ccc(-c2cc3nc(CCl)[nH]c(=O)c3s2)cc1 | u | -4 | -4 | u
CC(=O)Nc1ccc(NC(=O)c2nc(S(=O)(=O)Cc3ccccc3)ncc2Cl)cc1 | x | 94* | 37* | x
C(=N\Nc1nc2ccccc2[nH]1)/c1c[nH]c2ccccc12 | u | 67* | 54* | u
Cc1cc(=O)oc2c(C)c(OCC(=O)N3CCN(c4cccc(Cl)c4)CC3)ccc12 | x | -14 | -4 | x
CCOc1ccccc1NC(=O)C(=O)c1cc(C)n(-c2cccc(C)c2C)c1C | u | x | x | 0%[46.1 µM]
Cc1cc(C)c(OCC(=O)Nc2nnc(-c3ccco3)o2)c(C)c1 | 6%[46.1 µM] | -11 | -8 | 20%
CC(C)(C)N=C1NN=C(c2ccc(S(=O)(=O)N3CCCCC3)cc2)CS1 | u | x | x | -30%
Cc1ccc2oc(-c3ccc(NC(=O)CC(C)C)cc3)nc2c1 | u | 143* | 34* | -16%
O=C(/C=C/c1ccccc1)NCCC1=CCCCC1 | u | 40* | 38* | -2%
Cc1csc(NC(=O)C2CCCO2)n1 (centres undefined) | 12% | 23 | -3 | 12%
SMILES | MARV entry inh | Shiga inhibitor | Cycloheximide cs | Lassa entry inh
COc1ccc(OC)c(C2=NOC(C(=O)Nc3ccc4c(c3)OCCO4)C2)c1 (centres undefined) | -12%[46.1 µM] | 8 | 13 | 18%[46.1 µM]
O=C(C1CCCN(Cc2cccnc2)C1)N1CCCCC1 (centres undefined) | -12% | -13 | 22* | 13%
O=C(Nc1ccc(SC(F)(F)F)cc1)c1ccccn1 | u | 113* | 30* | u
CC(C)(C)c1ccc(/C=N/Nc2ccc(C(=O)O)cc2)cc1 | 3.7µM* | 24 | 9 | 2µM*
CC(=O)Nc1ccc(NC(=O)c2cccc3ccccc23)cc1 | 1% | 12 | 4 | u
CSc1nc(-c2cccs2)c(C#N)c(=O)[nH]1 | 10%[46.1 µM] | 26 | 8.9* | 1%
O=C(c1ccco1)N1CCN(c2ncnc3c(-c4ccc(Cl)cc4)nsc23)CC1 | u | 101* | 48* | 11%[46.1 µM]
O=[N+]([O-])c1ccc2nc(C3CCCCC3)[nH]c2c1 | u | 46* | 18* | 1%
COc1nc(Cl)cn(-c2ccc(C)cc2)c1=O | 30% | 16 | 1 | -2%
COc1ccc(C(=O)N/N=C(\C)c2ccc(NC(=O)Cc3ccccc3)cc2)c(OC)c1 | u | -4 | 2 | 1%
C#CCCOC(=O)Nc1ccccc1 | x | 22 | + | x
CCOC(=O)CN1N=C(c2ccc(Cl)s2)CSC1=O | 3% | -3 | 9 | u
CCCCNC(=O)NNC(=O)c1ccco1 | 6% | -3 | -3 | 7%
O=[N+]([O-])c1nn(-c2ccc3c(c2)OCCO3)n(O)c1=NC1CCCCC1 | 16% | 101 | 28* | 5%
COc1cc(NC(=O)c2c(F)cccc2F)nc(OC)n1 | u | 98* | 33* | 11%
COCCn1c(C)cc(O)c(C(c2ccccc2)N2CCN(c3ccc(F)cc3)CC2)c1=O (centres undefined) | x | x | x | 7%[46.1 µM]
O=C1S/C(=C\c2ccc(N3CCOCC3)o2)C(=O)N1c1ccccc1 | u | 153* | 31* | 18%
CCCCC(=O)Nc1ccc2c(c1)nc1n2CCSC1 | -24% | 65* | 27* | 1%
Cc1ccc(-c2cc(C(=O)NCc3ccccn3)no2)cc1 | 24% | 85* | 45* | 7%
COc1ccc(CCc2nnc(CCC(=O)NCc3cc(C(C)C)no3)o2)cc1 | 12%[46.1 µM] | 80* | 35* | 2%[46.1 µM]
Cc1ccc2nc(-c3cccnc3)oc2c1 | -29% | 131* | 47* | u
CCc1ccc(NC(=O)CSc2nnc(-c3cnccn3)n2C)cc1 | x | -4 | 9 | x
CCN(CC)S(=O)(=O)c1ccc(NN=C2CCN(C)CC2)c([N+](=O)[O-])c1 | -29%[46.1 µM] | -10 | 5 | u
CCCC(c1nnnn1Cc1ccc(OC)cc1)N1CCC(C(N)=O)CC1 (centres undefined) | 4%[46.1 µM] | -7 | -3 | 15%
CCOC(=O)C1=C(C)NC(=O)NC1/C=C/c1ccccc1OC (centres undefined) | u | -12 | -3 | u
SMILES | MARV entry inh | Shiga inhibitor | Cycloheximide cs | Lassa entry inh
COc1ccc(C2=NO[C@@](CC(=O)O)(C(=O)Nc3ccc4c(c3)OCCO4)C2)cc1 | u | 62* | 30* | 28%[46.1 µM]
CC(=O)c1cccc(NC(=O)N2CCCCCC2)c1 | x | 14 | 5 | x
COC(=O)C1CCN(c2ccc(Cl)nn2)CC1 | 16%[46.1 µM] | 26 | 14 | 23%[46.1 µM]
O=C(Nc1ccncc1)Nc1cccc(Cl)c1 | x | 20 | 16* | x
O=C1C(Cl)=C(Nc2ccccc2O)C(=O)N1CCc1ccccc1 | u | 12 | 30* | u
N#Cc1nc(COc2cccc(Cl)c2)oc1NCc1ccncc1 | 21%[46.1 µM] | 54 | 18* | -5%
CC(NC(=O)c1cc(COc2c(F)cccc2F)on1)c1cnn(-c2ccccc2)c1 (centres undefined) | x | 76* | 25* | x
CCOc1ccc(NC(=O)Nc2ccccc2C(N)=O)cc1 | 1%[46.1 µM] | 46* | 29* | 3%[46.1 µM]
Cc1ccc(NC(=S)NC(NC(=O)c2ccccc2C)C(Cl)(Cl)Cl)c(C)c1 (centres undefined) | 23µM* | 37 | -3 | u
